MCF10A rereplic: induces DNA re-replication in MCF 10a normal breast cells | MCF 10A DNA re-replication, Hoechst nuclear intensity, 48 h | AID 624296 | Potency, µM (top dose mostly 46.1 µM), for inactives: top-dose activity, positive = re-replication, actives largely listed as activators | 2.9% of 350,000 active; also: % of control where 0% means no effect; nearly all actives have a fitted effect of over 50% in size
ELG1 genotox: genotoxicity induction in ELG1-luciferase HEK293T cells; HEK293T ELG1-luciferase reporter, luminescence, 16 h; 1.3% of 330,000 active; AID 504466; Potency, µM (highest dose often 46 µM), without a hit: at the highest dose activity change, positive = activation, usual class: activators; also: % of control where 0% means no effect; nearly all actives have a fitted effect of over 60% in size
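Screening used a luciferase reporter fused to human ELG1 in HEK293T cells. Luminescence was read on a CCD plate imager after 16 hr exposure and 30 min ONE-Glo incubation.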
ELG1 repair inh: ELG1-dependent DNA repair inhibition; Potency, µM (doses to about 46.1 µM), for inactives: top-dose activity change, negative = inhibition, hits mostly inhibitors; AID 504467; HEK293T ELG1-luciferase reporter, luminescence, 16 h; DNA damage induced by 5-fluorouridine; 2.3% of 330,000 active; also: % is scaled to controls: 0 for no effect and ±100 for the full control effect; nearly all actives have a fitted effect of over 55% in size
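5-Fluorouridine DNA damage + compound/DMSO, 2,000 cells/well, 16 h, 37 °C/5% CO2. ONE-Glo, 30 min RT, luminescence. Readout = decrease in reporter signal.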
AT treatment: candidate therapy for ataxia-telangiectasia; F2112 A-T fibroblasts, KAP-1 phosphorylation AlphaLISA; neocarzinostatin DNA damage 30 min before lysis; Potency, µM (highest dose often 57.5 µM), for inactives: at the top dose activation, hits mostly activators; 0.19% of 320,000 active; AID 485349; also: % of control where 0% means no effect; nearly all actives have a fitted effect of over 45% in size
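ATM-like activity read as KAP-1 phosphorylation via AlphaLISA donor/acceptor antibody pairs after lysis and 6 hr at 25C. Cells were ATM-null patient fibroblasts (F2112, hTERT), dosed 60 min, then exposed to the DSB inducer NCS for 30 min.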
SW480 rereplic: inducers of DNA re-replication in SW480 colon cancer cells; SW480 DNA re-replication, Hoechst DNA content imaging, 48 h; 1.8% of 340,000 active; Potency, µM (titrated, usually from 46.1 µM), for inactives: at the top dose re-replication activation, usual class: activators; also: % of control where 0% means no effect; nearly all actives have a fitted effect of over 55% in size
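Per well, 250 cells were exposed to pinned compound for 48 hr. Nuclear DNA was visualised with Hoechst (40 min, 37 C) and total object intensity recorded by fluorescence scanning.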
p53 reactivation: restores transcriptional activity of mutant p53 | 0.063% of 320,000 active | H1299 p53-A138V BP100-luciferase reporter, luminescence, 24 h | Potency, µM (doses to about 92.2 µM), inactives show at the highest dose activity change, positive = activation, usual class: activators | AID 504706; also: % of control where 0% means no effect; nearly all actives have a fitted effect of over 45% in size
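H1299 (p53-null), stable ts p53-A138V + BP100-Luc; 1000 cells/well, Opti-MEM/10% FBS; cpd 4 pt, 1:5; 24 h, 37 deg C, 5% CO2; detection reagent 10 min RT; luminescence.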
The depositor's hits bear a star; u = inconclusive; x = no result shown; ! = not active in a repeat; [ ] = dose if it differs, or a comment. Most compounds without a hit are left out; they make up all but 7.1% or so of the library. Calls follow the shape of the dose curve; as a rule, active = well fitted curve in the direction sought with a large enough effect; inconclusive = small, poorly fitted or top-dose-only effect, or another doubt; inactive = no such curve, though single readings can be large; an effect the other way counts as inactive or inconclusive. Potency is read from the fitted curve at half-maximal effect.

SMILES	MCF10A rereplic	ELG1 genotox	ELG1 repair inh	AT treatment	SW480 rereplic	p53 reactivation
Cc1cccc(C2=NN(c3ccccc3)[C@H](CO)[C@H]2c2ccccc2)c1	2.3µM*	0%	15%	19%	16µM*	3%
CCN1CCN(Cc2ccccc2NC(=O)Nc2ccc(C)cc2)CC1	4%	10µM*	u	10%	1%	31%
Fc1ccc(/C=N/NC(=S)Nc2cccnc2)cc1	11%	23µM*	5%	3%	u	-5%
C=CCNc1nnc(SC2CC(=O)N(c3ccc(OC)cc3)C2=O)s1 (configuration not stated)	5.8µM*	-1%	9%	x	7%	-14%
Cc1noc(C)c1NC(=O)N(C)C[C@H]1Oc2c(NC(=O)C3CCCCC3)cccc2C(=O)N([C@H](C)CO)C[C@@H]1C	2%	0%	11%	7%	-43%	-4%
Cn1cccc1/C=N/NC(=O)Cc1ccccc1	0%	0%	14%	2%	-1%	0%
N/C(=N\OS(=O)(=O)c1ccccc1)c1ccccn1	u	3%	u	5%	1%	7%
COc1ccc(CCc2cc(OC)c(OC)c(OC)c2)cc1	1.8µM*	x	x	x	u	x
CCCCNC(=O)C1Cc2cc(S(=O)(=O)N3CCCCC3)ccc2N1C(C)=O (configuration not stated)	9%	0%	4%	5%	-5%	2%
CSc1ccc(/C=C/C(=O)NC(=O)c2ccccc2O)cc1	u	9.2µM*	u	1%	-3%	6%
O=C(O)c1ccc(S(=O)(=O)N(Cc2ccccc2)C2CCCCC2)cc1	-2%	-3%	-11%	4%	-8%	-5%
Nc1c(Cl)c(Cl)nc(C(=O)OCC(=O)NCc2ccccc2)c1Cl	0%	-1%	u	9%	-4%	-1%
Oc1ccccc1C=NNc1nc2ccccc2s1	-8%	x	x	x	u	x
Cc1cc2c(cc1S(=O)(=O)N1CCN(c3cccc(C(F)(F)F)c3)CC1)OCC(=O)N2	23µM*	3%	23%	13%	u	2%
CCCCOC(=O)c1ccc(NC(C)=O)cc1	0%	3%	u	-2%	-2%	u
O=c1cc(-c2ccc3c(c2)OCO3)oc2ccccc12	28%	9.2µM*	u	6%	3%	u
Cc1cc(C)c2nc(N(CCCN(C)C)C(=O)c3ccc4c(c3)OCCO4)sc2c1	18µM*	1%	16%	15%	u	-3%
COC(=O)c1cccc(Nc2nc(-c3cccnc3)nc3ccccc23)c1	u	-11%	7.3µM*	0%	1%	-2%
CCOC(=O)c1c(C)[nH]c(N=Nc2cccc(OC)c2)c1C	u	u	u	-1%	0%	u
O=C(NC1CCCCCC1)c1ccc(CS(=O)Cc2cccc(Cl)c2)o1 (configuration not stated)	23%	1%	0%	u	u	-7%
Cc1cc(C)c2sc(NC(=O)c3ccc([N+](=O)[O-])o3)nc2c1	21µM*	1%	u	-10%	u	u
Clc1ccc(C2=NNC(=NCc3ccc4c(c3)OCO4)SC2)cc1	u	-7%	u	2%	u	2%
CC(C)[C@@H](CO)N(C)S(=O)(=O)c1ccccc1Br	9%	3%	13%	2%[11.5 µM]	47%	5%
O=C(NCCc1ccccc1)C(c1ccccc1F)N(C(=O)c1csnn1)C1CC1 (configuration not stated)	-1%	-7%	-2%	6%	-11%	-4%
CCOc1ccc(CCN2C(=S)N([C@@H](CC(C)C)CN3CCCC3CN3C(=S)NC[C@@H]3Cc3ccc(O)cc3)C[C@@H]2Cc2ccc(O)cc2)cc1 (some centres not stated)	u	x	x	x	-3%	x
SMILES	MCF10A rereplic	ELG1 genotox	ELG1 repair inh	AT treatment	SW480 rereplic	p53 reactivation
COc1cc(NC(=O)C2CCC(CNc3c(N4CCC(C)CC4)c(=O)c3=O)CC2)cc(OC)c1 (configuration not stated)	19%	u	u	-2%	1%	-11%
CC1CCN(C(=O)c2cc(-c3ccccc3O)on2)CC1	15%	2.6µM*	u	-1%	-1%	u
COC(=O)c1ccc(/C=C(\C#N)C(=O)NC(C)c2ccccc2)cc1 (configuration not stated)	18µM*	-16%	u	10%	u	-28%
O=C(COC(=O)c1ccccc1O)Nc1ccc2ccccc2c1	-3%	7%	u	28%	-2%	u
CCCCc1oc2ccccc2c1C(=O)c1cc(I)c(OCCN(CC)CC)c(I)c1	9.2µM*!	8%	-3%	x	23µM*!	0%
O=C(Nc1nc2ccccc2s1)c1ccc(OCC2CCCO2)cc1 (configuration not stated)	27%	u	u	1%	2%	28µM*
CCOC(=O)c1c(-c2ccccc2)nc2ccc(C)cn12	16%	u	u	-3%	-7%	11%
COc1cc(CCC(=O)Nc2sccc2C#N)cc(OC)c1OC	9%	-17%	23µM*	3%	-26%	-4%
C/C(=N\Nc1ccc([N+](=O)[O-])cc1)c1cc2ccccc2o1	2.9µM*	u	14%	-2%	24%	-1%
S=C(NCc1cccs1)Nc1cc(Cl)cc(Cl)c1	23µM*	-16%	u	7%	u	4%
CC1C(c2ccccc2)N(C)C(c2ccccc2)CC1(O)c1ccccc1 (configuration not stated)	u	0%	18%	10µM*	12%	-23%
O=C(Nc1ccc2ccccc2c1)c1ccc(Cl)cc1Cl	-2%	2.1µM*	u	3%	10%	22%
COc1cc(NC(=O)COc2ccc(Cl)cc2)ccc1NC(=O)C(C)C	-15%	-4%	-2%	-3%	30%	0%
CCc1ccc2nc(Nc3nc(COC)cc(=O)[nH]3)nc(C)c2c1	13%	0%	-41%	-3%	0%	3%
